Experimental data taken from PubChem BioAssay (EPA / NIEHS).
“And” between values parts separate entries of the source, which are not always exact repeats. Equal entries are not always repeated. The source holds several records for some structures; these can differ, active in one and inactive in another. The source made the active and inactive calls. How the source made its calls: active means hit-call score of the fitted dose curve at least 0.9, where 1 is the maximum; inactive means score below 0.9.

Key:
[1] = ATG_E_Box_CIS: Attagene CIS-FACTORIAL HepG2 Assay for human Enhancer Box (E-box) (AID 2282936); details: HepG2 E-box cis-reporter transcription, actives raise or lower the signal
Outline: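 HepG2 cells transiently transfected with multiplexed cis-element reporter units, dosed 24 h; reporter mRNA quantified by RT-PCR, 6-FAM labelling, HpaI digestion and capillary electrophoresis. E-box (USF1) signal fitted bidirectionally vs DMSO.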

[2] = ATG_M_61_CIS: Attagene CIS-FACTORIAL HepG2 Assay for M61 Transcription Factor (Internal Marker) (AID 2282937); details: HepG2 Attagene CIS-FACTORIAL M61 internal marker reporter; actives raise or lower the signal
Outline: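 HepG2 cells transiently transfected with multiplexed cis-promoter reporter units reporting endogenous transcription factor activity, measured 24 h after dosing. Reporter mRNA quantified by RT-PCR and capillary electrophoresis; bidirectional fit against DMSO baseline.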

[3] = ATG_EGR_CIS: Attagene CIS-FACTORIAL HepG2 Assay for human Early Growth Response 1 (EGR1) (AID 2282938); details: HepG2 Attagene CIS-FACTORIAL EGR reporter mRNA; actives raise or lower the signal
Outline: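 HepG2 cells transiently transfected with cis-element-driven multiplexed reporter units, dosed for 24 h. EGR1-element reporter mRNA quantified by RT-PCR, 6-FAM labelling, HpaI digestion and capillary electrophoresis; bidirectional fit versus DMSO.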

[4] = ATG_Ets_CIS: Attagene CIS-FACTORIAL HepG2 Assay for human Erythroblast Transformation Specific (ETS) (AID 2282941); details: HepG2 ETS cis-reporter transcription, actives raise or lower the signal
Outline: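 Steps: transfect HepG2 with multiple reporter units; treat compound 24 h; isolate RNA, DNase-treat, reverse-transcribe; PCR-amplify, label with 6-FAM, digest with HpaI; separate by capillary electrophoresis. Activity fitted both directions versus DMSO.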

[5] = target: Hepatocyte nuclear factor 3-beta (Homo sapiens) (UniProt Q9Y261); assay: ATG_FoxA2_CIS: Attagene CIS-FACTORIAL HepG2 Assay for human Forkhead box A2 (FOXA2) (AID 2282942); details: HepG2 cis-reporter transcription factor activity, 24 h; actives raise or lower the signal
Hepatocyte nuclear factor 3-beta (Homo sapiens), sequence (Q9Y261 whole entry, looked up): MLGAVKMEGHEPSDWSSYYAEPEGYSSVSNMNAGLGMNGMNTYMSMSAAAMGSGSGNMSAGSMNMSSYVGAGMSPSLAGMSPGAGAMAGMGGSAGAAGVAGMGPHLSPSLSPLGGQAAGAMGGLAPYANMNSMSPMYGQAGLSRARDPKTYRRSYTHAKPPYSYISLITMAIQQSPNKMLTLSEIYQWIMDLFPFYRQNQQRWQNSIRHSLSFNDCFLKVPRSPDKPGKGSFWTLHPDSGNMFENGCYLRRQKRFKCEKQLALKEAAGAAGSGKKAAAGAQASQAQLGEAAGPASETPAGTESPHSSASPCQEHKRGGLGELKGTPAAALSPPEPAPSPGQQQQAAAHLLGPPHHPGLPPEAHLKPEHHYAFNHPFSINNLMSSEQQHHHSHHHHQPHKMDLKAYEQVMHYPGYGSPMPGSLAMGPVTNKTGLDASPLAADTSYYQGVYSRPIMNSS
Outline: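 HepG2 transiently transfected with a multiplexed cis-promoter reporter library read endogenous FOXA2 activity. After 24 h compound exposure, reporter mRNA was quantified by RT-PCR, HpaI digestion and capillary electrophoresis. Bidirectional fit against DMSO.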

[6] = ATG_GATA_CIS: Attagene CIS-FACTORIAL HepG2 Assay for human GATA Binding Protein (AID 2282944); details: HepG2 GATA cis-element reporter, Attagene multiplex mRNA; actives raise or lower the signal
Outline: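 Reporter transcripts from a GATA cis-regulated unit, among multiplexed reporters in transfected HepG2 cells, were measured by RT-PCR with capillary electrophoresis after 24 h dosing. Induction or loss scored relative to DMSO.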

[7] = ATG_GLI_CIS: Attagene CIS-FACTORIAL HepG2 Assay for human Zinc Finger Protein GLI1 (AID 2282945); details: HepG2, Attagene cis-factorial reporter mRNA, GLI element; actives raise or lower the signal
Outline: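 Transiently transfected HepG2 cells report endogenous transcription factor activity via cis-element-driven reporter units. After 24 h compound exposure, reporter mRNA was measured by RT-PCR with capillary electrophoresis; bidirectional fitting against DMSO baseline.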

[8] = ATG_M_19_CIS: Attagene CIS-FACTORIAL HepG2 Assay for M19 Transcription Factor (Internal Marker) (AID 2282939); details: HepG2 Attagene CIS-FACTORIAL M19 internal marker reporter; actives raise or lower the signal
Outline: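 Internal marker readout, fitted in both directions against DMSO, from HepG2 cells carrying transfected cis-element reporter constructs; RT-PCR and capillary electrophoresis of reporter mRNA after 24 h exposure.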

[9] = ATG_FoxO_CIS: Attagene CIS-FACTORIAL HepG2 Assay for human Forkhead box O (FoxO) (AID 2282943); details: HepG2 Attagene cis-reporter, FoxO element, mRNA; actives raise or lower the signal
Outline: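 HepG2 cells transiently transfected with cis-element-driven reporter units report endogenous FoxO activity. After 24 h chemical exposure, reporter mRNA quantified by RT-PCR, fluorescent labeling, HpaI digestion and capillary electrophoresis; bidirectional fit versus DMSO.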

[10] = ATG_ERE_CIS: Attagene CIS-FACTORIAL HepG2 Assay for Estrogen Response Element (ERE) (AID 2282940); details: HepG2 ERE cis-reporter, Attagene RNA transcript; actives raise or lower the signal
Outline: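 After 24 h compound treatment, RNA from transfected HepG2 cells was reverse-transcribed, reporter cDNA PCR-amplified, FAM-labelled, HpaI-cut and resolved by capillary electrophoresis. ERE-driven cis reporter transcripts reflect endogenous factors; gain or loss scored against DMSO.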

SMILES | outcome [1] | outcome [2] | outcome [3] | outcome [4] | outcome [5] | outcome [6] | outcome [7] | AC50 [1] | outcome [8] | outcome [9] | AC50 [3] | outcome [10] | AC50 [4] | AC50 [7]
CCOCCOCCO | inactive | inactive | inactive | inactive | inactive | inactive | inactive | – | – | – | – | – | – | –
O=NO | inactive | inactive | inactive | inactive | inactive | inactive | inactive | – | – | – | – | – | – | –
CC(=O)[C@@]1(O)CC[C@H]2[C@@H]3CCC4=CC(=O)CC[C@]4(C)[C@H]3CC[C@@]21C | inactive | inactive | inactive | – | inactive | inactive | inactive | 4.34 µM (active) and 27 µM (active) and 33.6 µM (active) | inactive | inactive | – | – | – | –
NC(=Nc1ccccc1)Nc1ccccc1 | inactive | inactive | – | inactive | inactive | inactive | inactive | – | – | inactive | 39.2 µM (active) | inactive | – | –
CCCC(=O)O | inactive | inactive | inactive | – | inactive | inactive | inactive | – | – | inactive | – | – | – | –
Cc1ccc(-c2cc(C(F)(F)F)nn2-c2ccc(S(N)(=O)=O)cc2)cc1 | inactive | inactive | inactive | inactive | inactive | inactive | inactive | – | – | inactive | – | inactive | – | –
CCC(C)N(C)C(=O)c1cc2ccccc2c(-c2ccccc2Cl)n1 (stereo unspecified) | inactive | inactive | – | inactive | inactive | inactive | inactive | – | inactive | – | 62.5 µM (active) | inactive | – | –
CC(C)(O)c1ccc(CNC(=O)c2cccnc2Oc2ccc(F)cc2)cc1 | inactive | inactive | inactive | – | inactive | inactive | inactive | – | inactive | inactive | – | – | – | –
CCCCCCCCCC[N+](C)(C)[O-] | inactive | inactive | inactive | – | inactive | inactive | inactive | – | inactive | inactive | – | inactive | – | –
CC(C)c1cccc(C(C)C)c1 | inactive | inactive | inactive | – | inactive | inactive | inactive | – | – | inactive | – | inactive | – | –
O=C(NS(=O)(=O)/C=C/c1cccs1)c1ccc(F)cc1Br | inactive | – | inactive | – | inactive | inactive | inactive | – | – | inactive | – | inactive | – | –
COC(=O)[C@H]1[C@H]2C[C@@H]3c4[nH]c5cc(OC)ccc5c4CCN3C[C@H]2C[C@@H](OC(=O)c2cc(OC)c(OC)c(OC)c2)[C@@H]1OC | – | inactive | – | inactive | inactive | inactive | inactive | – | inactive | inactive | 8.83 µM (active) | – | – | –
CCCCOC(=O)CCCCC(=O)OCCCC | inactive | – | inactive | – | inactive | inactive | inactive | – | inactive | inactive | – | – | – | –
CN(C)C(=O)NC1(c2ccccc2)CCN(CCC[C@]2(c3ccc(Cl)c(Cl)c3)CCCN(C(=O)c3ccccc3)C2)CC1 | – | – | – | – | inactive | inactive | inactive | 4.17 µM (active) | inactive | inactive | 2.75 µM (active) | inactive | – | –
O=C(O)c1cccnc1 | inactive | – | inactive | inactive | – | inactive | inactive | – | inactive | – | – | – | – | –
CCCCC(CC)CO (stereo unspecified) | inactive | – | inactive | – | inactive | inactive | inactive | – | inactive | inactive | – | – | – | –
O=C(N[C@@H](c1ccccc1)[C@@H]1CCCCN1)c1cccc(C(F)(F)F)c1Cl | – | inactive | – | – | inactive | inactive | – | – | inactive | inactive | 25.7 µM (active) | inactive | 33 µM (active) | 55.9 µM (active)
CC(=O)OCC(COC(C)=O)OC(C)=O | inactive | – | inactive | inactive | inactive | inactive | inactive | – | inactive | – | – | – | – | –
CCCC[C@H]1CN(CC2CCOCC2)C(=O)OC12CCN(C1(C)CCN(C(=O)c3c(C)ncnc3C)CC1)CC2 | inactive | – | inactive | – | inactive | inactive | inactive | – | – | inactive | – | – | – | –
C=CCc1ccc(OC)c(OC)c1 | inactive | – | inactive | inactive | inactive | inactive | inactive | – | – | inactive | – | – | – | –
O=C(Oc1ccccc1)c1cccc(C(=O)Oc2ccccc2)c1 | inactive | – | inactive | inactive | inactive | inactive | inactive | – | inactive | – | – | – | – | –
